According to the supplement of paper PMC10849652:
Targets with a hit are over-represented here; the source holds about 8,800 in all. About 0.5% of all pairs of compound and target were hits. A number with no mark means an inactive call.

Columns and labels:
Test in all cases: log2 fold change, soluble protein after heating vs DMSO (PISA); higher = thermal stabilisation; K562 lysate, 10 uM; active = over 0.2 and 3.5 SD of the protein, either way, in both replicates (recomputed)
erlotinib = compound: C#Cc1cccc(Nc2ncnc3cc(OCCOC)c(OCCOC)cc23)c1 [erlotinib]
Outline: (§1)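 A 30 min treatment with 10 μM compound was applied to crude K562 extract at 1 mg/mL protein in PBS pH 7.4 with 1 mM MgCl2. Heating for 3 min spanned 48°C-58°C, after which aliquots were pooled, adjusted to 0.5% NP-40 at 4°C and spun at 21,000xg for 90 min. TMTpro 16plex LC-MS/MS of the supernatant, with channel sums equalised, gave values recorded as log-two fold change in thermal stability against solvent controls, from duplicates.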

[1] = compound: C/C(=N\NC(=O)C1=CC(=CC=C1)S(=O)(=O)N2CCOCC2)/C3=C(C=CC(=C3)Cl)O
Outline: as §1

[2] = compound: C1=CC(=CC=C1C2=NC3=C(N2)C=C(C=C3)C(=O)N)OC4=CC=C(C=C4)Cl
Outline: as §1

[3] = compound: C1=CC2=C(C=CC(=C2)/C=C\3/C(=O)NC(=NCC4=CC=CS4)S3)N=C1
Outline: as §1

[4] = compound: C1=CC2=NC=CN=C2C=C1/C=C/3\C(=O)NC(=O)S3
Outline: as §1

[5] = compound: C1=CC=C(C=C1)C2=NC(=C(N2)C3=CC=NC=C3)C4=CC(=C(C=C4)Cl)O
Outline: as §1

[6] = compound: C1=CC=C2C(=C1)C3=NNC4=CC=CC(=C43)C2=O
Outline: as §1

[7] = compound: C1CCN(C1)C(=O)NC2=CC=CC(=C2)NC3=NC=C(C(=N3)NCCC4=CN=CN4)Br
Outline: as §1

[8] = compound: C1CN(CCC1(CC2=CC=C(C=C2)Cl)N)C3=NC=NC4=C3C=CN4
Outline: as §1

IRAK-1-4 Inhibitor I = compound: C1COCCN1CCN2C3=CC=CC=C3N=C2NC(=O)C4=CC(=CC=C4)[N+](=O)[O-] [IRAK-1-4 Inhibitor I]
Outline: as §1

ibrutinib = compound: C=CC(=O)N1CCC[C@@H](n2nc(-c3ccc(Oc4ccccc4)cc3)c3c(N)ncnc32)C1 [ibrutinib]
Outline: as §1

[9] = compound: CC(=O)c1cnc2ccc(-c3cc(Cl)c(O)c(Cl)c3)nc2c1N[C@H]1CC[C@H](CN(C)C)CC1
Outline: as §1

ralimetinib = compound: CC(C)(C)Cn1c(N)nc2ccc(-c3[nH]c(C(C)(C)C)nc3-c3ccc(F)cc3)nc21 [ralimetinib]
Outline: as §1

[10] = compound: CC(C)(O)CC(=O)NCCn1ccc2ncnc(Nc3ccc(Oc4cccc(C(F)(F)F)c4)c(Cl)c3)c21
Outline: as §1

[11] = compound: CC(C)C1=C2N=C(C=C(N2N=C1)NCC3=CC=CC=C3)NCCCCCCN
Outline: as §1

[12] = compound: CC1=C(C(CC(=O)N1)C2=CC=C(C=C2)C(F)(F)F)C(=O)NC3=C(C=C4C(=C3)C=NN4)F
Outline: as §1

[13] = compound: CC1=C(C2=C(C=C1)C(=O)C3=CC=CC=C3N2CCCN)C
Outline: as §1

[14] = compound: CC1=C(C=C(C=C1)NC(=O)C2=CC(=CC=C2)C(C)(C)C#N)NC3=CC4=C(C=C3)N=CN(C4=O)C
Outline: as §1

[15] = compound: CC1=C(C=C(C=C1)NC(=O)C2=CC(=CC=C2)N(C)C)NC(=O)C3=CC=C(C=C3)O
Outline: as §1

[16] = compound: CC1=CC=C(C=C1)SC2=C3C=C(SC3=CN=C2)C(=O)N
Outline: as §1

Sequence of UniProt O00425 (O00425 whole entry, looked up): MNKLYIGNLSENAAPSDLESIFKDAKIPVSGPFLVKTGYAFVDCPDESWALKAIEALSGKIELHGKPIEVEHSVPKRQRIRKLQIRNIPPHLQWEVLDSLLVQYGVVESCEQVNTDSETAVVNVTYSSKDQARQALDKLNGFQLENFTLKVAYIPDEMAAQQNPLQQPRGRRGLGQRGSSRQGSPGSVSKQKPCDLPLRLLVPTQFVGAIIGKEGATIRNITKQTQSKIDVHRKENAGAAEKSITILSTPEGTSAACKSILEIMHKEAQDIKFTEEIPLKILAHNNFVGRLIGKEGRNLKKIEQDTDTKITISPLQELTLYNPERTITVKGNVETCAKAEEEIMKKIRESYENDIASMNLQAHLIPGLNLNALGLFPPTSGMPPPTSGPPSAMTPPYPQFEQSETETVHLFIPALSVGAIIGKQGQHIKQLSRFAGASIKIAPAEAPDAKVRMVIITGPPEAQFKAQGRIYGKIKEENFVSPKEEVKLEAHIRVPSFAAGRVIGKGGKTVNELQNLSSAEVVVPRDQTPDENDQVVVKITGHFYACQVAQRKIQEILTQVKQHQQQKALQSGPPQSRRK
Sequence of UniProt Q14687 (Q14687 whole entry, looked up): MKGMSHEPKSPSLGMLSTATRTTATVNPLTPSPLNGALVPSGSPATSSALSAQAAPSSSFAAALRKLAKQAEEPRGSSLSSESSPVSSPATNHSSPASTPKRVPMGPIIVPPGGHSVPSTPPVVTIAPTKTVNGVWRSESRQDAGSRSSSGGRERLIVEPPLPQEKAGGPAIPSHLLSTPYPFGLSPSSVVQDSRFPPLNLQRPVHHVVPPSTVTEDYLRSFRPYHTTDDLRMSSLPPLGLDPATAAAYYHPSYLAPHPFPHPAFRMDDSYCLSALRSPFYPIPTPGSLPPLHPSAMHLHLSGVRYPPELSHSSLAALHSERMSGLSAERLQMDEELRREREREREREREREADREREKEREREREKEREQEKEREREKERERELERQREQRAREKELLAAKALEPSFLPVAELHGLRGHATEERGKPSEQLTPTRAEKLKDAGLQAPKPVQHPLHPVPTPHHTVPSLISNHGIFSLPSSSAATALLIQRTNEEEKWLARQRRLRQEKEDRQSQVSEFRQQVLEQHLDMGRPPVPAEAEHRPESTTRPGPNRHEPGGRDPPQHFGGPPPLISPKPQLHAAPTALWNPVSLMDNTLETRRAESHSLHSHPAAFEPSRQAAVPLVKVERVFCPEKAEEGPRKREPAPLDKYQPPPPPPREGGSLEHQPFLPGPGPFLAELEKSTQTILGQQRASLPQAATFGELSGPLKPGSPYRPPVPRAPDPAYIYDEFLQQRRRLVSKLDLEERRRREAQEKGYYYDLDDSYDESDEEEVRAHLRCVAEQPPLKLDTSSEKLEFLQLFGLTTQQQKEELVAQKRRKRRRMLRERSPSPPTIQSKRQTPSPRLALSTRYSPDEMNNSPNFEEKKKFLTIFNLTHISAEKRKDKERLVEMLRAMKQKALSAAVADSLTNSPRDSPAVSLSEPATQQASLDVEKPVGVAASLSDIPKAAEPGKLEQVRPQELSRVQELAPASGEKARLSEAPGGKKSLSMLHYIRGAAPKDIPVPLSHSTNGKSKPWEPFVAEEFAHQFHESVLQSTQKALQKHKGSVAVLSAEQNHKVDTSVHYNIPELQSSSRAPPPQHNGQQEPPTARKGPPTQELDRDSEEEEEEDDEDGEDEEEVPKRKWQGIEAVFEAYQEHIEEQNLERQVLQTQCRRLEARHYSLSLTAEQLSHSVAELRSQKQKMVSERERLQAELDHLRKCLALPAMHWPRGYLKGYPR
Sequence of UniProt P40939 (P40939 whole entry, looked up): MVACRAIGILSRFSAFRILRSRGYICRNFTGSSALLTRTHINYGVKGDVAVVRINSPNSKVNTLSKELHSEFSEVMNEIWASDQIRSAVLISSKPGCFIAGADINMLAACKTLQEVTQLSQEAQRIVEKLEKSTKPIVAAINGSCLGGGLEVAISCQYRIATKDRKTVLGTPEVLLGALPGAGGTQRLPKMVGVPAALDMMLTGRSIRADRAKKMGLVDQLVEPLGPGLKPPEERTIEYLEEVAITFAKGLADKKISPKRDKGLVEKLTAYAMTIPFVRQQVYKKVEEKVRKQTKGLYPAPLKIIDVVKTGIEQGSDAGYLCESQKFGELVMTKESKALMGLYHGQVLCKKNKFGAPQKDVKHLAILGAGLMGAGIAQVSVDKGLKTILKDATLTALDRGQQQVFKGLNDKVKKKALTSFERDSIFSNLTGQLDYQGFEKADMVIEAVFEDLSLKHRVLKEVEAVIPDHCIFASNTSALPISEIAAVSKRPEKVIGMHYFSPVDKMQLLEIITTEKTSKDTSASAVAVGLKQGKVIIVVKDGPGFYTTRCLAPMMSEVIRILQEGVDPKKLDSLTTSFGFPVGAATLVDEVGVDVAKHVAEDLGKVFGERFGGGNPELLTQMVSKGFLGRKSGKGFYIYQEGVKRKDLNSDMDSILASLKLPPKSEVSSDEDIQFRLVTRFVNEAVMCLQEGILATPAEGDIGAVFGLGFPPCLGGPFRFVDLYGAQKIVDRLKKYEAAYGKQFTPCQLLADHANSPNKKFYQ
Sequence of UniProt Q8NEC7 (Q8NEC7 whole entry, looked up): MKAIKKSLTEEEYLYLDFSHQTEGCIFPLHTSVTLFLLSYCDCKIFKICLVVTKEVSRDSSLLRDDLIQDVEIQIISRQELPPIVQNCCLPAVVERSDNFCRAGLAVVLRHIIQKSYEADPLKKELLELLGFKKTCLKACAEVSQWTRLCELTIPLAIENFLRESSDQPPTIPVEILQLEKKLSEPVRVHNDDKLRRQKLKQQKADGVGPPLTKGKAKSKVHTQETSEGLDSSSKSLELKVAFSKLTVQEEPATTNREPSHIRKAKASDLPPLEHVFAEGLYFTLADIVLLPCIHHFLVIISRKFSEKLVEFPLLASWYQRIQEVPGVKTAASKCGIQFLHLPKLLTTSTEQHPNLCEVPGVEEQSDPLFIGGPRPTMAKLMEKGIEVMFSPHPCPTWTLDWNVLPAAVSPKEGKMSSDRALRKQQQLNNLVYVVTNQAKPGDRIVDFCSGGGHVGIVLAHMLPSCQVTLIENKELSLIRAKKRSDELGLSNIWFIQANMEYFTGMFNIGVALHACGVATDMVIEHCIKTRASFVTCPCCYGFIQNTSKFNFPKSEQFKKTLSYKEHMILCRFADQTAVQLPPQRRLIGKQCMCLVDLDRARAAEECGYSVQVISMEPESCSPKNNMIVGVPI
Sequence of UniProt Q7Z4V5 (Q7Z4V5 whole entry, looked up): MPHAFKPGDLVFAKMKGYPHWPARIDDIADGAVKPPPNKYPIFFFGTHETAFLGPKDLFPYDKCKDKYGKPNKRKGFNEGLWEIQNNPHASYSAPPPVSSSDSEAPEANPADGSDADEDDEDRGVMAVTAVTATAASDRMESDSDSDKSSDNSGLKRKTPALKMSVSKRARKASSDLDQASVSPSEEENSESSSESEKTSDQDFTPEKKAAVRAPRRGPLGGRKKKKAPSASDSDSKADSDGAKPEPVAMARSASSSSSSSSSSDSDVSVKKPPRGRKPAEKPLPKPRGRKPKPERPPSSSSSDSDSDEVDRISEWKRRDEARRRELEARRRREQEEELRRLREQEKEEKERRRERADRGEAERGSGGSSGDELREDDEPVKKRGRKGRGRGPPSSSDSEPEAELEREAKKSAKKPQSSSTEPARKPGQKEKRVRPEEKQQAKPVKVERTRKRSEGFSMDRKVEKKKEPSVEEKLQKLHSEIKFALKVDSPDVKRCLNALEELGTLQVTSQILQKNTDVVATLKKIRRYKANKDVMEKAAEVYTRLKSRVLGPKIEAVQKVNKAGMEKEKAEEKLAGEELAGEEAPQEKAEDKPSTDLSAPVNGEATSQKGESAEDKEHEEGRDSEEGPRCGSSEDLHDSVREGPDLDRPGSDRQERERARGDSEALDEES
Sequence of UniProt Q16891 (Q16891 whole entry, looked up): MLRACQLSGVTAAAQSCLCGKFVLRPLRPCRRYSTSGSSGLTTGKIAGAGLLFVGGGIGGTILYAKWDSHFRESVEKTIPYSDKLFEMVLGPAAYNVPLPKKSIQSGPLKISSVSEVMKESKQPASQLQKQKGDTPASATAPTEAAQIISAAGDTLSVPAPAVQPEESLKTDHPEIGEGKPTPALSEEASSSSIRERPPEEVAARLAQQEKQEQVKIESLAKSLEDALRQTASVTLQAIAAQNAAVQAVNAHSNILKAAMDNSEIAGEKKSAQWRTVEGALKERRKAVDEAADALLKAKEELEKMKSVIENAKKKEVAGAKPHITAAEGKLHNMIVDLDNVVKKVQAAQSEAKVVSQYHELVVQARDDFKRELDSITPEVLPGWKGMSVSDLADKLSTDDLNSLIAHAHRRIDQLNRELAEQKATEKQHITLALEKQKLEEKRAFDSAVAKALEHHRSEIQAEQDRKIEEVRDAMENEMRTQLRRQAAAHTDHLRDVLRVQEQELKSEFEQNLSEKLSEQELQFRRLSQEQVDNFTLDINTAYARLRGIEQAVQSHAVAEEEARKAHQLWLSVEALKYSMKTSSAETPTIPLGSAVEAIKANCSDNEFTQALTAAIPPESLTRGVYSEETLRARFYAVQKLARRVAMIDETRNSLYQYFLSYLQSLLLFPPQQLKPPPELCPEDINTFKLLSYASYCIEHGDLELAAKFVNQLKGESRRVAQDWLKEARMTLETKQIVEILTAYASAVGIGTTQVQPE
Sequence of UniProt Q16836 (Q16836 whole entry, looked up): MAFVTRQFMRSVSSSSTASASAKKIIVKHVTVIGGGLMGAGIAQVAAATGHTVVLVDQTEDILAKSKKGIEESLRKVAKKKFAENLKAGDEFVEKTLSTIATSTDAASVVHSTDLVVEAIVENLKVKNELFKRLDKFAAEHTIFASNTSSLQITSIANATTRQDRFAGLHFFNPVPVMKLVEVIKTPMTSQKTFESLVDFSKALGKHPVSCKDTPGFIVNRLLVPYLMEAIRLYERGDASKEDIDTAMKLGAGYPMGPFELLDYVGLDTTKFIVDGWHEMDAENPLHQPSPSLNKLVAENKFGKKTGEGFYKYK

Target	log2 fold change (erlotinib)	log2 fold change [1]	log2 fold change [2]	log2 fold change [3]	log2 fold change [4]	log2 fold change [5]	log2 fold change [6]	log2 fold change [7]	log2 fold change [8]	log2 fold change (IRAK-1-4 Inhibitor I)	log2 fold change (ibrutinib)	log2 fold change [9]	log2 fold change (ralimetinib)	log2 fold change [10]	log2 fold change [11]	log2 fold change [12]	log2 fold change [13]	log2 fold change [14]	log2 fold change [15]	log2 fold change [16]
INTS1 (UniProt Q8N201)	0.016	0.063	0.013	-0.071	-0.017	0.027	-0.097	-0.01	0.025	0.016	-0.103	0.177	0.053	-0.007	-0.052	-0.052	0.038	-0.032	0.035	0.026
GRK6 isoform 2 (UniProt P43250)	-0.014	-0.126	0.015	-0.009	-0.046	-0.063	0.284	-0.161	0.108	0.053	0.083	0.04	-0.073	-0.068	-0.036	0.021	-0.092	0.048	-0.049	-0.005
GLUD2 (UniProt P49448)	-0.017	-0.016	-0.053	0.028	-0.057	-0.014	-0.09	-0.119	0.029	0.113	-0.063	0.063	0.02	-0.043	-0.012	0.018	-0.028	0.061	0.001	0.033
HDLBP, A0A024R4E5	0.043	0.008	0.02	-0.001	-0.024	-0.001	-0.046	-0.003	0.004	-0.005	-0.034	-0.007	0.029	-0.014	-0.012	0.007	-0.004	-0.009	0.042	0.003
GSE1 (UniProt Q14687)	0.012	-0.022	0.025	0.003	-0.001	-0.013	-0.048	-0.032	-0.018	-0.011	0.006	-0.021	0.015	-0.026	-0.004	-0.009	0.008	-0.055	0.035	-0.016
GTF3C3 (UniProt Q9Y5Q9)	0.016	0.013	-0.013	0.025	0	-0.005	-0.065	0	0.031	-0.001	0.033	-0.001	0.027	-0.005	0.02	-0.003	-0.112	0.014	0.047	-0.007
HADH isoform 2 (UniProt Q16836)	-0.052	0.065	0.023	0.08	-0.03	0.003	-0.015	-0.015	-0.028	0.008	-0.004	0.02	-0.023	-0.011	-0.036	0.013	-0.045	-0.039	0.028	0.004
HLTF (UniProt Q14527)	0.052	-0.019	0.081	-0.003	-0.032	-0.028	0.008	-0.053	0.015	-0.019	0.016	0.054	0.024	-0.017	-0.023	0.046	0.048	-0.022	0.003	-0.018
HSPB1 (UniProt P04792)	0.004	-0.03	0.03	-0.012	0.001	-0.009	0.034	-0.013	-0.025	0.006	-0.015	-0.008	0.022	-0.016	0.012	0	0.016	-0.117	0.006	0.003
HECTD3 (UniProt Q5T447)	0.027	0	-0.005	0.008	0.022	0.018	-0.008	-0.028	-0.026	0.008	0.054	0.019	0.037	-0.027	-0.022	-0.043	0.022	-0.014	0.002	0.011
HADHA (UniProt P40939)	-0.08	0.042	0.387 (active)	0.014	-0.087	-0.003	0.026	-0.067	0.04	0.031	0.078	-0.057	0.012	0.05	-0.042	-0.031	-0.01	0.055	-0.033	0.077
IGF2BP3 (UniProt O00425)	0.04	0.023	-0.007	0.003	0.005	0.024	-0.067	0.026	0	-0.018	0.006	-0.019	-0.012	0.011	0.024	-0.009	0.011	-0.047	0.007	0.021
HDAC2 (UniProt Q92769)	-0.02	0.021	-0.001	0.012	-0.013	-0.004	-0.009	-0.013	-0.001	-0.017	0	-0.008	-0.005	-0.029	-0.001	-0.013	-0.01	-0.025	-0.016	-0.013
GSTCD (UniProt Q8NEC7)	0.041	-0.017	-0.037	0.033	-0.027	0.012	-0.021	-0.028	0.005	-0.055	0.057	-0.01	0.033	-0.023	-0.038	0.044	-0.04	0.051	-0.003	0.011
HDGFL2 isoform 2 (UniProt Q7Z4V5)	-0.008	-0.028	0.032	-0.008	-0.03	0.027	0.01	0	0.021	0	-0.033	-0.002	-0.01	-0.049	0.011	-0.015	-0.026	0.022	0.021	-0.044
IMMT (UniProt Q16891)	0.008	0.058	-0.176	0.035	0.024	-0.001	-0.031	0.016	-0.026	-0.007	-0.015	0.006	-0.018	-0.045	-0.017	-0.007	0.038	0.003	0.011	0.031
